High-throughput results (PubChem)
Compounds with a hit are over-represented: about 12% of the library has one in this group of screens.
JMJD2A Tudor: qHTS Assay for Inhibitors of JMJD2A-Tudor Domain; Lysine-specific demethylase 4A (Homo sapiens), O75164; AlphaScreen JMJD2A-Tudor / H3K4me3 peptide binding; Potency, µM (series often up to 114 µM), for inactives: at the highest dose activity change, negative = inhibition, most hits filed as inhibitors; hit rate 4.4% among 390,000; AID 504339, 2011; note: % is set by controls: 0 for no effect and ±100 for the full control effect; nearly all actives have a fitted effect of over 50% in size
HP1b binding inh: HTS for Inhibitors of HP1-beta Chromodomain Interactions with Methylated Histone Tails; Chromobox protein homolog 1 (Homo sapiens), P83916; AlphaScreen HP1-beta / biotin-H3K9me3 peptide binding; Potency, µM (titrated, usually from 114 µM), for inactives: at the top dose activity change, negative = inhibition, usual class: inhibitors; hit rate 0.56% among 390,000; note: nearly all actives have a fitted effect of over 70% in size
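Compound inhibition of the preformed complex between 50 nM HP1-beta and 50 nM biotinylated H3K9me3 peptide was read by AlphaScreen. Buffer was PBS pH 7.4 with 0.01% Tween-20. Incubations ran 30 min at room temperature, with 10 ug/mL donor/acceptor beads.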
L3MBTL1 inh: qHTS Assay for the Inhibitors of L3MBTL1. Potency, µM (highest dose often 57.1 µM), for inactives: top-dose activity, negative = inhibition, hits mostly inhibitors. AID 485360, 2010. AlphaScreen L3MBTL1–H3K9me1 peptide binding. hit rate 0.66% among 230,000; note: % is set by controls: 0 for no effect and ±100 for the full control effect; nearly all actives have a fitted effect of over 60% in size
Target sequence (Q9Y468 whole entry, looked up): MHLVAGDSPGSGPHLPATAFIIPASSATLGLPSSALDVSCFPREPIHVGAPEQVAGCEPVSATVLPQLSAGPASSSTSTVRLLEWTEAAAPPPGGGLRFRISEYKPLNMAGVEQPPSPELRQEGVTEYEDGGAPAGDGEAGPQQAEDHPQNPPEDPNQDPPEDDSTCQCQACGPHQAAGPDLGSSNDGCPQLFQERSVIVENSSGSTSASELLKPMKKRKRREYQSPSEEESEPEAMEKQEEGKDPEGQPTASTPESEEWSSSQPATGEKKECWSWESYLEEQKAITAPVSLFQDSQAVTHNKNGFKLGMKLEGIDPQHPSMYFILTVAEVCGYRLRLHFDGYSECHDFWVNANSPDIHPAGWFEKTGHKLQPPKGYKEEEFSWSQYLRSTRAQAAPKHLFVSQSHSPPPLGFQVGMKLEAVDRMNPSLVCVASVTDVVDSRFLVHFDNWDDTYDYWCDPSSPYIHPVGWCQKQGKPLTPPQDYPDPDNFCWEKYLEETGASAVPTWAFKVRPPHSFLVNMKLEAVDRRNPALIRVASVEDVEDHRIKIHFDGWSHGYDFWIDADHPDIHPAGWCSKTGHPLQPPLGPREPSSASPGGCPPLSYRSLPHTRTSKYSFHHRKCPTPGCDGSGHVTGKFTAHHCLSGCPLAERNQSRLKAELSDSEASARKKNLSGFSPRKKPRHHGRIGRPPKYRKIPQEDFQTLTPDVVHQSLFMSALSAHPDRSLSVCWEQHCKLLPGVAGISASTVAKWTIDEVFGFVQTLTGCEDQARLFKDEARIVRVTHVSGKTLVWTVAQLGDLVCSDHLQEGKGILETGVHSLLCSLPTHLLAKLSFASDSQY
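First, the protein-peptide complex forms for 30 min at room temperature (L3MBTL1 50 nM, biotinylated H3K9me1 peptide 75 nM). Next, compounds are pin-transferred and incubated 30 min. Finally, AlphaScreen beads are added and read after 30 min.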
Sfp PPTase inh: qHTS Assay for Inhibitors of Bacillus subtilis Sfp phosphopantetheinyl transferase (PPTase); hit rate 3.5% among 310,000; 4'-phosphopantetheinyl transferase ffp (Bacillus subtilis), Q9F4F7; AID 1490, 2009; Potency, µM, for the others: largest response in the series, negative = inhibition, usual class: inhibitors; Biochemical Sfp PPTase activity, qHTS;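 note: the enzyme is Sfp with the accession as filed and its product quenches rhodamine fluorescence; 0% = enzyme reaction without inhibitor and -100% = no enzyme wells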
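Compounds were incubated with enzyme (final 15 nM) for 15 min at room temperature before substrate addition started the reaction. Fluorescence at 525 nm excitation, 598 nm emission was recorded immediately and after 30 minutes.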
BAZ2B inh: qHTS Assay for Inhibitors of BAZ2B; AlphaScreen BAZ2B-H3K14Ac peptide displacement; Potency, µM (highest dose often 114 µM), without a hit: at the top dose activity change, negative = inhibition, usual class: inhibitors; hit rate 4.4% among 360,000; note: % is set by controls: 0 for no effect and ±100 for the full control effect; nearly all actives have a fitted effect of over 60% in size
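Compounds, titrated to a top concentration of 110 uM, were incubated 30 min at room temperature with preformed BAZ2B/acetyl-K14 H3 peptide complex (50 nM each). Proximity signal was measured by AlphaScreen after 20 min with beads.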
G9a block: qHTS Assay for Inhibitors of Histone Lysine Methyltransferase G9a; AID 504332, 2011; G9a H3K9 monomethylation, AlphaScreen, 2 h; hit rate 8.8% among 350,000; Potency, µM (doses to about 102 µM), for inactives: top-dose activity, negative = inhibition, hits mostly inhibitors; note: % is set by controls: 0 for no effect and ±100 for the full control effect; nearly all actives have a fitted effect of over 75% in size
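G9a (20 nM) was preincubated 15 min with compound, then reacted 2 h at room temperature with 500 nM biotin-H3K9 peptide and 20 µM SAM. Monomethyl-H3K9 detected by AlphaScreen using anti-H3K9me1 antibody.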
Numbers without * were called inactive; ? = inconclusive; nt = not tested or not shown; ! = not confirmed by another sample; [ ] = another dose, or the depositor's remark. Calls come from the whole dose curve; as a rule, active = well fitted curve in the direction sought with a large enough effect; inconclusive = small, poorly fitted or top-dose-only effect, or another doubt; inactive = no such curve, though single readings can be large; an effect the other way counts as inactive or inconclusive. Potency is the fitted concentration of half-maximal effect.

SMILES	JMJD2A Tudor	HP1b binding inh	L3MBTL1 inh	Sfp PPTase inh	BAZ2B inh	G9a block
O=C1NC(=O)N(Cc2ccc(F)cc2)C(=O)/C1=C/c1cccs1	-29%	27%	nt	45µM*	79µM*	4µM*
CCCNC(=O)c1c(N)n(Cc2ccco2)c2nc3ccccc3nc12	31%	50%	nt	?	9%	?
CCOP(=O)(/C(C#N)=C(\C)O)c1ccccc1 (stereo unspecified)	?	43%	11%	20%	-16%	?
CC1=CC(=O)C2=C(C)C[C@@H](O)[C@@H]3[C@@H](OC(=O)[C@H]3C)[C@H]12	nt	nt	nt	5%	nt	23%[21.5 µM]
CCC(=NCc1cccnc1)c1c(O)n(C2CCCCC2)c(=O)[nH]c1=O	-17%	31%	nt	7%	11%	-7%[12.7 µM]
CCOC(=O)c1c(-n2c(C)cc(/C=C3\C(=O)NC(=O)N(C)C3=O)c2C)sc2c1CCCC2	?	8%	-2%	?	?	?
CC(=O)[C@@]1(O)CC[C@H]2C3CCC4=CC(=O)CC[C@]4(C)C3CC[C@@]21C (stereo partly specified)	nt	nt	nt	nt	nt	3%[12.7 µM]
CCCC12CN3CC(CCC)(CN(C1)C3c1ccccn1)C2=O (stereo unspecified)	25µM*	33%	nt	15%	20µM*	-1%[12.7 µM]
C=CC[N+]1(C)CCC23c4c5ccc(O)c4O[C@H]2C(=O)CC[C@@]3(O)C1C5 (stereo partly specified)	nt	nt	nt	56µM*	nt	31%[59 µM]
CCOC(=O)C1CCN(/C=C2/C(=O)NC(=O)N(c3cccc(C)c3C)C2=O)CC1	-12%	28%	27%	?	?	nt
CC1(C)C2CC=C(CN3CCC(O)CC3)C1C2 (stereo unspecified)	3.5µM*	-21%	-11%[11.4 µM]	?	?	?
CC1(C)OC(c2ccccc2)=C/C(=C/C=C2C(=O)NC(=S)NC2=O)O1	?	11µM*	?	40µM*	10µM*	10µM*
O=C(Oc1ccc2cc(Br)ccc2c1)N1CCCCCC1	nt	nt	59%	2%	94%	53%[59 µM]
COc1cccc(CNCCc2cccc(F)c2)c1OC	28µM*	?	0%[2.29 µM]	-28%	79µM*	-9%[0.501 µM]
CC(=NCCCn1ccnc1)c1c(O)n(Cc2ccccc2)c(=O)[nH]c1=O	-19%	36%	nt	3%	?	-8%
CCOc1ccccc1NC(=O)c1sc2nc3c(cc2c1N)CN(Cc1ccccc1)CC3	0%	53%	nt	nt	-2%[57.1 µM]	?
O=C(O)c1nn(Cc2ccc(Cl)cc2Cl)c2ccccc12	-10%	31%	2%	5%	1%	2.2µM*!
O=C1NC(=O)C(=Cc2ccccc2Oc2ccc(F)cc2)C(=O)N1	-2%	42%	nt	45µM*	16%	10µM*
COC[C@H]([C@@H](O)[C@@H](O)C(=O)NCC[C@@H](C)c1nc(/C=C/C[C@H]2OC3(C[C@H](O)[C@H]2C)OC([C@@H](C[C@@H](O)[C@@H](C)[C@@H](O)[C@@H](C)/C=C(C)/C(C)=C/C=C/C(C)=C\C#N)OC)[C@@H](OP(=O)(O)O)C3(C)C)co1)N(C)C (stereo partly specified)	nt	nt	nt	16%	nt	27%[59 µM]
Cc1cnn(-c2cc(Oc3ccccc3)ncn2)c1	38%	89%	18%	-16%	0%	-49%
NNc1ccccc1	nt	nt	nt	-14%	nt	31%[59 µM]
CN(C)/C=C1/C(=O)NC(=O)N(CCNc2ncc(C(F)(F)F)cc2Cl)C1=O	-28%	-10%	-9%	-12%	?	45µM*
CN1CC[C@@]23CCCCC2C1Cc1ccc(O)cc13 (stereo partly specified)	nt	nt	nt	11%	nt	nt
c1cncc(C2Nc3cccc4cccc(c34)N2)c1	?	?	nt	?	?	11µM*!
CN1CCN(c2ccccc2NC(=O)c2ccc(-c3ccc(Cl)c(Cl)c3)o2)CC1	50µM*	-2%	nt	7%	-7%	49%
N[C@@H](Cn1ccc(=O)[nH]c1=O)C(=O)O	nt	nt	nt	nt	nt	1.5µM*
